# From publication PMC4552634, “A New Set of Chemical Starting Points with Plasmodium falciparum Transmission-Blocking Potential for Antimalarial Drug Discovery” (PLoS ONE, 2015)
# The whole screen tested about 13,000 compounds, of which about 3,200 (25%) showed an effect of 50% or more. The list shows a part of the results.
# Tested on: P. falciparum stage V gametocytes
# Parameters: BacTiter-Glo ATP luminescence viability of purified stage V gametocytes in 384-well plates, per cent inhibition versus DMSO
# Conditions: 48 h, 5 µM; inhibitor
row,SMILES,% Inhibition [%]
1,COc1cc2nccc(Nc3ccc(OCc4ccc(NC(C)=O)cc4)cc3)c2cc1OC.Cl [TCMDC-138198],-13.16
2,Cn1nc(C(F)(F)F)c(-c2ccc(Br)cc2)c1NC(=O)Nc1ccc(F)cc1F [TCMDC-124576],44.22
3,CCc1ccc(Cc2cnc3nc(N)nc(N)c3c2C)cc1CC [TCMDC-138054],77.27
4,CCOc1ccccc1N1CCN(CCCNC(=O)/C(=C/C=C/c2cc3cc(Cl)c(Cl)cc3[nH]2)OC)CC1 [TCMDC-139176],6.847
5,CCNc1cc(C(=O)N[C@@H](Cc2ccccc2)[C@H](O)CNCc2cccc(OC)c2C)cc(N2CCCCS2(=O)=O)c1 [TCMDC-132413],37.46
6,CCCCCN1C(=O)C(c2ccccc2)(c2ccccc2)N=C1N [TCMDC-136877],-32.2
7,CCCC(=O)Nc1ccc(OCCCN(Cc2ccccc2F)c2ccc(C#N)c(C(F)(F)F)c2)cc1 [TCMDC-135449],24.41
8,Cc1cccc2nc(-c3ccc(-c4cccc(CN5CCCCC5)c4)s3)[nH]c12.O=C(O)C(F)(F)F [TCMDC-133911],-13.55
9,CC1CN(Cc2cccc(C#N)c2)CCN1c1ccc(NC(=O)c2cccs2)cc1 (stereo not drawn) [TCMDC-134969],-7.267
10,CC(C)CCN1CCC(Oc2ccc(NC(=O)c3ccc(F)cc3)cc2Cl)CC1 [TCMDC-133978],33.54
11,CN(C)CCCOc1cccc(NC(=O)Nc2ccc(Cl)c(Cl)c2)c1 [TCMDC-139538],-5.244
12,c1ccc(N2CCN(c3cc(-c4cccnc4)nc(-c4ccncc4)n3)CC2)nc1 [TCMDC-125418],44.02
13,O=S(=O)(Nc1cc2c(cc1OCCCN1CCCCC1)CCNCC2)c1ccc(-c2ccc(Cl)cc2)cc1 [TCMDC-141753],106.2
14,Fc1cc(Cl)ccc1Nc1ccnc2cc(-c3ccc(CN4CCNCC4)o3)ccc12 [TCMDC-138394],83.09
15,Cc1cc(N)c2cc(NC(=O)c3ccc4ccccc4c3)ccc2n1 [TCMDC-139362],110.4
16,C=CCn1c(=N)n(CC(O)c2ccc(Cl)c(Cl)c2)c2ccccc21 (stereo not drawn) [TCMDC-125726],57.07
17,COc1ccc2nccc([C@H](O)CN3CCC(NCc4cc(C)c5c(c4)OCCO5)CC3)c2n1 [TCMDC-136075],22.49
18,O=c1c2c([nH]c3cc(Cl)ccc13)CCCC2 [TCMDC-123504],42.94
19,Cn1nc(-c2ccc(NC(=O)Nc3cc(C(F)(F)F)ccc3F)cc2)c2cnc(NCCCCN3CCCC3)nc21 [TCMDC-141585],81.15
20,CCCc1cc(Cc2cnc(N)nc2N)cc2c1OC(C)(C)C2 [TCMDC-138049],-0.08597
21,Cl.OCCNc1nc(Nc2ccccc2)nc2ccccc12 [TCMDC-123749],91.01
22,COc1cc(C=Cc2ccc3ccccc3n2)cc(Br)c1OCC(=O)N(C)C [TCMDC-124818],44.47
23,Cc1cc(N2CCCN(C)CC2)nc(Nc2ccc(Br)cc2)n1 [TCMDC-137014],8.487
24,O=c1ccc2ccc(O)c(O)c2o1 [TCMDC-125839],-8.739
25,Cc1ccc2nc(-c3cc(-c4cccc(CCN5CCOCC5)c4)cnc3N)[nH]c2c1 [TCMDC-133136],-33.78
26,Cc1nc(-c2nc(NCc3ccc4c(c3)OCO4)ncc2-c2ccsc2)sc1C [TCMDC-125358],15.74
